# Most compounds without a hit are left out; they make up all but 9.2% or so of the library.
# FLuc counter: qHTS profiling assay for firefly luciferase inhibitor/activator using purifed enzyme and Km concentrations of substrates (counterscreen for miR-21 project). Luciferin 4-monooxygenase (Photinus pyralis), P08659. 6.9% of 360,000 active. purified FLuc, Km substrates, luminescence inhibition. Potency, µM (titrated, usually from 57.5 µM), hits mostly inhibitors; further: nearly all actives have a fitted effect of over 55% in size
# Target sequence (P08659 whole entry, looked up): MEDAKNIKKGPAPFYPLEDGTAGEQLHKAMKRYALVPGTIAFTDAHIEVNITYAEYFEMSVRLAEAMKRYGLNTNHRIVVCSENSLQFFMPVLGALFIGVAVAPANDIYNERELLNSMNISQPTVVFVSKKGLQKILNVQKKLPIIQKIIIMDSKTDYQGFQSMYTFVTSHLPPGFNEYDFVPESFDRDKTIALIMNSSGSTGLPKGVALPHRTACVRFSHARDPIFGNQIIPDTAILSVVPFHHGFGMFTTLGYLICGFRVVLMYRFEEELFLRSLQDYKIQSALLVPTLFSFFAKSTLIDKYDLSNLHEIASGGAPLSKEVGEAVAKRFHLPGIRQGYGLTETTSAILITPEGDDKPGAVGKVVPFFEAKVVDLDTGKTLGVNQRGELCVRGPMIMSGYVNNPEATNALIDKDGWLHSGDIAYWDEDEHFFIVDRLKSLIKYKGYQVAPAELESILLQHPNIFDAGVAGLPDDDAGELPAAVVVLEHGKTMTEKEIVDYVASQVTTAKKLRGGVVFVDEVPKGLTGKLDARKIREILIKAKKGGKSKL
#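 Purified P. pyralis luciferase (10nM final) with 10uM D-luciferin and 10uM ATP (Km levels) in 50mM Tris acetate pH 7.5, 10mM Mg acetate, 0.01% Tween-20, 0.05% BSA; qHTS 6-point titration, ~60 µM downward; luminescence read.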
# NPC1 promoter act: qHTS Assay for NPC1 Promoter Activators. AID 485313, 2010. Huh7 NPC1 promoter luciferase reporter, 24 h. 2.4% of 320,000 active. Potency, µM (top dose mostly 9.22 µM), most hits filed as activators; further: nearly all actives have a fitted effect of over 60% in size
#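 Cells: Huh7 expressing luciferase under the NPC1 promoter, 1500/well. Seeded 2 h, compound added, incubated 24 h at 37 °C. Luciferase reagent, 10 min ambient, then luminescence.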
# ELG1 repair inh: qHTS screen for small molecules that inhibit ELG1-dependent DNA repair in human embryonic kidney (HEK293T) cells expressing luciferase-tagged ELG1. HEK293T ELG1-luciferase reporter, luminescence, 16 h; DNA damage induced by 5-fluorouridine. Potency, µM (titrated, usually from 46.1 µM), hits mostly inhibitors. 2.3% of 330,000 active. AID 504467, 2011; further: nearly all actives have a fitted effect of over 55% in size
#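 HEK293T cells expressing luciferase-tagged ELG1 (2,000/well) received 5-Fluorouridine plus compound or DMSO for 16 hr at 37 °C. Luciferase was read by ONE-Glo luminescence after 30 min at room temperature.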
# Rab9 prom act: qHTS Assay for Rab9 Promoter Activators. Huh7 Rab9 promoter-luciferase reporter, luminescence, 24 h. Potency, µM (series often up to 9.22 µM), hits mostly activators. 2.8% of 320,000 active. AID 485297, 2010; further: nearly all actives have a fitted effect of over 60% in size
#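 Cells were plated at 1500 per well in reduced-serum medium with 10% FBS and left 2 h. Compound in DMSO was then added for 24 h at 37 °C. Reporter signal was read by luminescence after 10 min with luciferase detection reagent.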
# ELG1 genotox: qHTS screen for small molecules that induce genotoxicity in human embryonic kidney (HEK293T) cells expressing luciferase-tagged ELG1 | HEK293T ELG1-luciferase reporter, luminescence, 16 h | Potency, µM (top dose mostly 46 µM), usual class: activators | 1.3% of 330,000 active | AID 504466, 2011; further: nearly all actives have a fitted effect of over 60% in size
#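 ELG1-luciferase HEK293T cells, 2,000/well; compound pinned in; 16 hr, 37 °C, 5% CO2; ONE-Glo, 30 min RT; luminescence on CCD imager.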
# SMN2 splice enh: qHTS Assay for Enhancers of SMN2 Splice Variant Expression. AID 1458, 2008. Potency, µM (titrated, usually from 46.1 µM), usual class: activators. HEK293 SMN2-luciferase splicing reporter, luminescence, 30-36 h. 2.8% of 210,000 active; further: nearly all actives have a fitted effect of over 55% in size
#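 HEK293 cells carry an SMN2 minigene-luciferase reporter in which exon 7 inclusion puts luciferase in frame. Cells were seeded at 2000 cells/well, attached for 10-12 hours, then exposed to compounds for 30-36 hours at 37C before ONE-Glo luminescence.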
# A number is an active result; i = inactive; ? = inconclusive; nt = no result given; [ ] = remark or other dose. The call rests on the fitted dose curve; in most records, active means well fitted curve in the direction sought with a large enough effect; inconclusive means small, poorly fitted or top-dose-only effect, or another doubt; inactive means no such curve, though single readings can be large; an effect the other way counts as inactive or inconclusive.
SMILES,FLuc counter,NPC1 promoter act,ELG1 repair inh,Rab9 prom act,ELG1 genotox,SMN2 splice enh
Cc1nc2c(C)cccc2cc1C(=O)N/N=C/c1ccc(N(C)C)cc1,?,i,i,i,i,?
CCOc1ccc2nc(N3CCC(C(=O)N4CCN(c5ncccn5)CC4)CC3)sc2c1,12µM,?,i,i,i,nt
O=C(/C=C/c1ccccc1[N+](=O)[O-])NNC(=O)c1ccncc1,nt,i,i,i,i,nt
CC1=NN(c2ccccc2)C(=O)/C1=C\c1sccc1C,7.57µM,i,?,i,i,nt
O=C(CN1CCC(NC(=O)Nc2ccc(F)cc2)CC1)Nc1ccccc1[N+](=O)[O-],i,i,18µM,i,i,nt
CCn1c(/C=C/c2ccc(O)cc2)nc2ccccc2c1=O,i,i,?,i,i,nt
CCn1c(-c2ccccc2)csc1=Nc1ccc(S(=O)(=O)O)cc1,3.8µM,?,i,?,i,i
O=C(O)CCC(=O)Nc1ccccc1C(=O)Nc1ccccc1,i,i,?,i,i,i
Cc1cc(C)c2[nH]c(=O)c(CN(Cc3cccs3)C(=S)NCc3ccco3)cc2c1,i,i,20.6µM,i,i,i[1.84 µM]
O=C(N/N=C/c1sc(=O)n(-c2ccccc2)c1Cl)c1ccccc1,6.01µM,1.58µM,?,1.78µM,i,7.08µM
O=C(CCN1C(=O)c2ccccc2S1(=O)=O)Nc1ccc2c(c1)OCCO2,?,i,i,i,i,i
Cc1nc2cc(NC(=O)c3ccc([N+](=O)[O-])s3)ccc2s1,3.8µM,i,?,?,?,nt
COC(=O)c1ccc(NC(=O)Nc2ccc(OC)cc2)cc1,i,i,i,i,i,i
Cc1ccc(C2=NNC(c3cccc(F)c3)S2)cc1 (stereo not given),0.43µM,0.56µM,?,0.5µM,i,1.6µM
COc1ccc(Nc2nc(NCc3ccco3)nc(N/N=C/c3ccccc3)n2)cc1,?,i,2.6µM,i,i,i
CCc1ccc(CNC(=O)c2ccc3c(c2)c(C)c(C)n3Cc2ccccc2)cc1,i,nt,nt,nt,nt,nt
CCOc1cccc(-c2nnc3sc(-c4cccs4)nn23)c1,i,i,i,i,i,i
CCCCNS(=O)(=O)c1ccc2nc(SCC(=O)Nc3sccc3C#N)[nH]c2c1,?,i,16.4µM,i,i,i
COC1=CC(=O)c2ccccc2C1=O,nt,nt,18µM,nt,i,nt
CN(C)c1ccc(-c2noc(C3CCN(C(=O)Nc4ccc(Cl)cc4)CC3)n2)cc1,i,i,?,i,i,nt
O=C(N/N=C/c1ccc2nccnc2c1)c1ccc(Br)cc1,?,i,i,i,i,nt
CC1CCN(C(=O)CN2C(=O)c3ccccc3S2(=O)=O)CC1,i,3.5µM,?,2.5µM,?,i
Cc1cc(C(=O)OCC(=O)Nc2cc(Cl)ccc2C)c(C)o1,i,i,i,i,i,nt
CC1CCN(C(=O)c2cc(-c3ccc4c(c3)OCO4)on2)CC1,2.7µM,0.63µM,?,1.1µM,2.9µM,nt
C/C=C/c1ccc(OCCOc2cc(C=O)ccc2OC)c(OC)c1,13µM,i,?,i,i,16µM
SMILES,FLuc counter,NPC1 promoter act,ELG1 repair inh,Rab9 prom act,ELG1 genotox,SMN2 splice enh
c1cnc2nc(-c3ccc4c(c3)OCO4)cn2c1,9.53µM,?,?,2.51µM,?,nt
O=C(c1cccc(N2C(=O)C3C4C=CC(C4)C3C2=O)c1)N1CCN(c2ccc(F)cc2)CC1 (stereo not given),i,i,?,i,i,nt
CC(C)C[C@H]1CN=C(Nc2ccccc2)N1CC1CCC(C)CC1 (stereo not given in full),i,i,i,i,i,nt
CCN(CC)S(=O)(=O)c1cc(NC(=O)c2ccc3c(c2)NC(=O)C(C)S3)ccc1C (stereo not given),i,i,?,i,i,nt
O=P(c1ccccc1)(c1ccccc1)C(O)c1ccccn1 (stereo not given),i,i,i,i,i,nt
COC(=O)CCS(=O)(=O)c1nc(-c2ccccc2)cc(C(F)(F)F)n1,i,i,?,i,i,12.6µM
CCN(CC)c1ccc(C(=O)NNC(=O)CN2C(=O)NC3(CCCCC3)C2=O)cc1,9.5µM,i,i,i,i,nt
Cc1ccc(NC(=O)c2ccc(F)cc2)nc1,i,i,i,i,i,nt
Cc1cccc(C(=O)O)c1NC(=O)Cc1cccc2ccccc12,i,i,i,i,i,nt
COC(=O)c1cn(-c2ccccc2)nc1-c1ccccc1,?,i,i,i,i,i
Cc1c(C(=O)NN2CCOCC2)oc2c1ccc1ccccc12,i,i,i,i,i,i
CCc1ccccc1Nc1nc(-c2cccnc2)cs1,?,i,?,?,i,nt
CCOc1ccc2nc(NC(=O)C3=NNC(=O)CC3)sc2c1,?,i,?,?,i,?
COc1ccc(-n2ccc(=O)c(C(=O)O)n2)cc1,i,i,i,i,i,nt
Cc1cc(C(=O)COc2ccc3ccc(=O)oc3c2)c(C)n1C,?,i,i,i,i,i
COc1ccc(CCNC(=O)c2ccc(Cl)cc2Cl)cc1,17µM,i,i,i,i,i
COc1ccc(NC(=O)c2cc(-c3cc(C)cc(C)c3O)n[nH]2)cc1Cl,?,i,20.6µM,i,i,i
O=C(c1cc(Cl)ccc1F)N1CCCC(Nc2ccc3c(c2)OCCO3)C1 (stereo not given),i,i,i,i,i,nt
CCN(Cc1ccccc1)c1ccc(/C=N/N2CCOCC2)cc1,?,i,?,i,i,i
O=C(COc1ccccc1N1C(=O)c2ccccc2C1=O)c1ccc(Cl)cc1,i,i,?,i,18µM,i
S=C(N/N=C/c1ccc2ncccc2c1)Nc1ccccc1,4.8µM,?,?,?,?,?
O=C(CSc1cn(CCNC(=O)c2ccc3ccccc3c2)c2ccccc12)NCc1ccco1,i,i,23.1µM,i,?,i
Cc1cc(N/N=C/c2ccc(O)cc2O)nc(-n2nc(C)cc2C)n1,i,i,23µM,i,i,i
O=C(O)c1ccccc1-c1ccccc1C(=O)c1ccccc1,nt,nt,nt,nt,nt,i[9.22 µM]
CCOC(=O)c1cc(CC)sc1NC(=O)c1cccc(N2C(=O)CCC2=O)c1,i,i,18µM,i,i,i
NC(=S)NN=C1c2cc(OCCN3CCOCC3)ccc2-c2ccc(OCCN3CCOCC3)cc21,?,i,?,i,i,nt
CCN(CC)CCCNC(CC(=O)Nc1cccc([N+](=O)[O-])c1)C(=O)O (stereo not given),i,i,i,i,i,i

# Screening data from PubChem.
